Source: PubChem (National Center for Advancing Translational Sciences (NCATS))
Shown are actives, neighbours in structure and some others; about 18% of the full set was active somewhere.
TDP1 inh: inhibitors of human tyrosyl-DNA phosphodiesterase TDP1 | Q9NUW8 | recombinant TDP1, AlphaScreen DNA substrate cleavage | Potency, µM (doses to about 130 µM), inactives show at the top dose activity change, negative = inhibition, hits mostly inhibitors | actives 0.28% (n = 350,000); further: potency means the concentration at half of the fitted maximal effect; on the % scale 0 is the no-effect control and ±100 the full control effect; nearly all actives have a fitted effect of over 40% in size
Target sequence (Q9NUW8 whole entry, looked up): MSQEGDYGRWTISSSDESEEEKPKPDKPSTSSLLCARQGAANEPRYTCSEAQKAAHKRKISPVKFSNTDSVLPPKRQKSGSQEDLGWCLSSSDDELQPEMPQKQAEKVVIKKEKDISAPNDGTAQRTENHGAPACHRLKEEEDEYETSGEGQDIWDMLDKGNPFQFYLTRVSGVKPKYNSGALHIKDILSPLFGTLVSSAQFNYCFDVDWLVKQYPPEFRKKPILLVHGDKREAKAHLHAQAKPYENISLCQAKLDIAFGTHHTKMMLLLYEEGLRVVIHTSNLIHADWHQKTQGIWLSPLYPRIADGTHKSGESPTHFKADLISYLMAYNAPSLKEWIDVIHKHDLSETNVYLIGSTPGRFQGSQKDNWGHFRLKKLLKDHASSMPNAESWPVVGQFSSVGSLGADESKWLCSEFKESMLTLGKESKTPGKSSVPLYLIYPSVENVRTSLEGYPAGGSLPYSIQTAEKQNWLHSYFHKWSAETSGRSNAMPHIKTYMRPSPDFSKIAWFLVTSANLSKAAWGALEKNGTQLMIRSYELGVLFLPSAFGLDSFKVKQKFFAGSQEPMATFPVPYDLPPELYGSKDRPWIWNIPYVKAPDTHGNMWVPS
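Recombinant human Tdp1 (E. coli-expressed, 1 nM final) preincubated with compounds 15 min at room temperature, then 5'-biotin/3'-phosphotyrosine-FITC DNA substrate (15 nM final) added for 5 min. AlphaScreen beads (10 ug/ml final) added 10 min; cleavage lowers signal.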
DT40 TDP1 CPT: DT40-hTDP1 cell growth loss with CPT. actives 12% (n = 420,000). Potency, µM (top dose mostly 46.2 µM), without a hit: at the highest dose activity change, negative = growth inhibition, usual class: inhibitors. chicken DT40 Tdp1-/-;hTDP1 cells + 20 nM CPT, ATP luminescence, 48 h. AID 686979; further: potency means the concentration at half of the fitted maximal effect; on the % scale 0 is the no-effect control and ±100 the full control effect; nearly all actives have a fitted effect of over 55% in size
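Chicken DT40 Tdp1-/- cells stably complemented with human TDP1 were seeded at 400 cells/well in medium containing 20 nM camptothecin, exposed to pin-transferred compounds, and grown at 37 °C for at least 48 hr. Viability was read as ATP luminescence.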
TGFb SMAD3 inh: TGF-b pathway inhibition; AID 588855; Potency, µM (top dose mostly 46.1 µM), without a hit: at the top dose activity, negative = inhibition, hits mostly inhibitors; actives 1.2% (n = 410,000); HepG2 CAGA-GFP TGF-b/SMAD3 reporter, GFP fluorescence, 18 h; TGF-beta stimulated, 500 pg/mL final; further: potency means the concentration at half of the fitted maximal effect; on the % scale 0 is the no-effect control and ±100 the full control effect; nearly all actives have a fitted effect of over 65% in size
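HEPG2 CAGA-GFP reporter cells (1000/well, DMEM with 1% FBS) received compounds, then recombinant TGF-beta at 500 pg/mL final for 18 hours at 37 degrees C. Per-cell GFP summed per well was normalised to unstimulated and stimulated DMSO controls before curve fitting.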
HepG2 tox-1: counter-screen for TGF-b inhibitors: cytotoxicity in HepG2 cells; Potency, µM (highest dose often 46.1 µM), for the others: at the top dose activity change, negative = cytotoxicity, usual class: cytotoxic; HepG2 CAGA-GFP viability, ATP luminescence, 18 h; actives 0.76% (n = 410,000); further: potency means the concentration at half of the fitted maximal effect
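CellTiter-Glo luminescence gave cytotoxicity after 18 hours at 37 degrees C. The cells were HepG2 CAGA-GFP in 1% FBS DMEM, stimulated with 500 pg/mL TGF-beta after compound addition. %Activity was normalised to no-cell wells (complete cell-killing) and DMSO (no toxicity), and curves were fitted and classified.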
TDP1 cell noCPT: qHTS for Inhibitors of human tyrosyl-DNA phosphodiesterase 1 (TDP1): qHTS in cells in absence of CPT; DT40 Tdp1-/- hTDP1 cells, no CPT, ATP luminescence, 48 h; Potency, µM (top dose mostly 46.2 µM), for inactives: at the highest dose activity change, negative = growth inhibition, hits mostly inhibitors; actives 15% (n = 420,000); further: potency means the concentration at half of the fitted maximal effect; on the % scale 0 is the no-effect control and ±100 the full control effect; nearly all actives have a fitted effect of over 55% in size
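Compound effects on proliferation are scored in DT40 Tdp1-/-;hTDP1 cells in the absence of CPT. ATP levels (CellTiter-Glo luminescence) are recorded after a ≥48 hr, 37 °C incubation.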
IL1B secr inh: blocks inflammasome-driven IL-1 beta release | actives 4.7% (n = 360,000) | THP-1 LPS/ATP IL-1B secretion, AlphaLISA, 16 h; stronger effect = lower value | AID 743279 | activity change, % at 57.5 µM; in the data active means activity change below about -50%; inconclusive means mostly about -30% to -49%; further: on the % scale 0 is the no-effect control and ±100 the full control effect
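THP-1 cells pretreated 1 hr with compounds (up to 57.5 uM final), then stimulated with LPS (250 ng/mL final) plus ATP (1.25 mM final); secreted IL-1B measured by AlphaLISA after 16 hr, decreased signal indicating inhibition.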
TGFb confirm: confirmation of TGF-b signaling inhibitors in HepG2 reporter cells | actives 63% (n = 1,600) | Potency, µM (titrated, usually from 46.1 µM), without a hit: top-dose activity, negative = inhibition, most hits filed as inhibitors | shares compounds with TGFb SMAD3 inh | HepG2 CAGA-GFP TGF-b reporter, GFP fluorescence, 18 h; cells stimulated with TGF-beta, 500 pg/mL; further: potency means the concentration at half of the fitted maximal effect; on the % scale 0 is the no-effect control and ±100 the full control effect; nearly all actives have a fitted effect of over 65% in size
HepG2 tox-2: counter-screen for TGF-b inhibitors: cytotoxicity in HepG2 cells | shares compounds with TGFb SMAD3 inh | HepG2 CAGA-GFP viability, ATP luminescence, 18 h; cells stimulated with TGF-beta, 500 pg/mL | Potency, µM (top dose mostly 46.1 µM), for inactives: at the highest dose activity, negative = cytotoxicity, hits mostly inhibitors | actives 27% (n = 1,600) | AID 720535; further: potency means the concentration at half of the fitted maximal effect; on the % scale 0 is the no-effect control and ±100 the full control effect; nearly all actives have a fitted effect of over 70% in size
TGFb CCL64 inh: orthogonal confirmation of TGF-b inhibitors in CCL64 cells; shares compounds with TGFb SMAD3 inh; CCL64 CAGA-GFP reporter, TGF-b stimulated, GFP fluorescence, 18 h; Potency, µM (series often up to 46.1 µM), for inactives: at the highest dose activity, negative = inhibition, actives largely listed as inhibitors; actives 41% (n = 1,600); AID 720536; further: potency means the concentration at half of the fitted maximal effect; nearly all actives have a fitted effect of over 65% in size
TGFb COP inh: TGF-b inhibition validated with COP promoter | HepG2 COP-GFP TGF-b reporter, GFP fluorescence, 18 h; cells stimulated by added recombinant TGF-beta | Potency, µM (titrated, usually from 46.1 µM), for the others: top-dose activity, negative = inhibition, most hits filed as inhibitors | shares compounds with TGFb SMAD3 inh | actives 3% (n = 1,600); further: potency means the concentration at half of the fitted maximal effect; nearly all actives have a fitted effect of over 70% in size
* = called active by the depositor; ? = inconclusive; . = no result shown; ! = a repeat was not active. Unless noted, the call rests on the fitted dose curve; in most records, active means well fitted curve in the direction sought with a large enough effect; inconclusive means small, poorly fitted or top-dose-only effect, or another doubt; inactive means no such curve, though single readings can be large; an effect the other way counts as inactive or inconclusive.

SMILES | TDP1 inh | DT40 TDP1 CPT | TGFb SMAD3 inh | HepG2 tox-1 | TDP1 cell noCPT | IL1B secr inh | TGFb confirm | HepG2 tox-2 | TGFb CCL64 inh | TGFb COP inh
C[C@@H]1CN([C@@H](C)CO)C(=O)CCCn2nncc2CO[C@H]1CN(C)Cc1ccccc1 | . | 7% | 5% | -3% | 10% | 22 | . | . | . | .
O=C(COc1cccc(F)c1)N[C@@H](Cc1ccccc1)c1nc2ccccc2[nH]1 | 5% | -19% | ? | -28% | ? | -19 | ? | -10% | -13% | -12%
COc1ccc2c(c1OC)C(=O)OC2Nc1nc(-c2ccc(-c3ccccc3)cc2)cs1 (centres undefined) | 2% | -23% | 7.1µM* | -12% | -23% | 15 | 23µM* | -17% | ? | -2%
COc1ccc2[nH]c3c(C)c4ccncc4c(C)c3c2c1 | 6% | 0.26µM* | 3.5µM* | 11µM* | 0.92µM* | -100* | 2.3µM* | 4.1µM* | 2.6µM* | ?
c1coc(-c2nc3nc4ccccc4nc3n2CC2CCCO2)c1 (centres undefined) | -1% | -13% | -9% | 5% | ? | 5 | . | . | . | .
Cc1ccc(CNC(=O)c2cc3c(C)nc4ccccc4c3o2)cc1 | 5% | 9.2µM* | ? | -15% | 7.3µM* | 13 | 18µM* | -25% | -8% | 24%
CCOC(=O)c1cc(S(=O)(=O)N2CCN(c3cc(C)ccc3C)CC2)[nH]n1 | 3% | ? | ? | -50% | ? | . | . | . | . | .
Cc1cccc(-c2cc(NC(=O)c3ccccc3C)n(-c3ccccc3)n2)c1 | 8% | ? | -9% | -26% | -26% | . | . | . | . | .
Cc1ccc(-c2c(C(=O)NCc3ccc(F)cc3)oc(=O)c3ccccc23)cc1 | 0% | ? | ? | -35% | 21µM*! | ? | ? | -21% | -20% | -2%
CCc1ccc(NC(=O)C2CCC(CNS(=O)(=O)c3ccc4c(c3)C(C)(C)C(=O)N4C)CC2)cc1 (centres undefined) | 0% | -2% | 22% | 8% | 6% | . | . | . | . | .
COc1cc(OC)c(OC)cc1/C=N/NC(=O)CSc1ccccc1F | . | -1% | -4% | -13% | -27% | 0 | . | . | . | .
O=C(Cc1ccc([N+](=O)[O-])cc1)N1CCN=C1SCc1ccccc1 | 6% | -6% | 0% | -5% | -29% | 8 | . | . | . | .
CCC(=O)NC(c1ccc(OC)cc1)c1cc(Cl)c2cccnc2c1O (centres undefined) | 11% | 5.8µM* | 7.9µM* | -32% | 6.5µM* | 40 | -24% | ? | 8.2µM* | 21%
CCCCCC(=O)Nc1cccc(C2=NOC3(C2)C[C@H](C(N)=O)N(C(=O)c2ccccc2C(=O)c2ccccc2)C3)c1 (some centres undefined) | 6% | ? | 11µM* | -21% | ? | 0 | ? | -10% | ? | 3%
Cc1cscc1-c1ccc(C(=O)Nc2c(C)cccc2C)o1 | . | 3.7µM* | 14µM* | -25% | 4.6µM* | ? | 12µM* | -13% | -29% | 17%
CC(C(=O)Nc1nccs1)N1C(=O)c2ccccc2S1(=O)=O (centres undefined) | . | -6% | 0% | 0% | -3% | 15 | . | . | . | .
Cc1cc(Cl)c(S(=O)(=O)N2CCN(c3ccccn3)CC2)cc1OCC(=O)NC1CCCCC1 | 8% | ? | 10µM* | -22% | 21µM* | ? | 12µM* | ? | -25% | 16%
COc1cccc(CN(C(=O)c2ccc(C(C)(C)C)cc2)C2CCS(=O)(=O)C2)c1 (centres undefined) | 7% | ? | -15% | -29% | -35% | . | . | . | . | .
Cc1ccc(S(=O)(=O)N2CCN(CCc3ccccc3)CC2)c(C)c1 | . | -4% | ? | -10% | ? | -3 | 23µM* | ? | ? | 8%
C(=C\c1ccccc1)/CN1CCN(C(c2ccnc3ccccc23)c2nnnn2-c2ccc3c(c2)OCCO3)CC1 (centres undefined) | . | 16µM* | ? | 1% | 21µM* | 0 | 15µM* | -27% | ? | 30%
Cc1oc2cc(Br)c(O)c(Br)c2c1-c1ccccc1 | . | -35% | 10µM* | -66% | ? | -12 | ? | -17% | ? | 19%
CC(=O)Nc1cccc(-c2cc(NC=O)c3ncc(-c4cccc(C(C)=O)c4)n3c2)c1 | . | ? | 2.8µM* | 23% | 21µM* | 192 | 6.5µM* | ? | ? | 30%
COc1cccc(-c2cnc3c(NC=O)cc(-c4ccc(S(C)(=O)=O)cc4)cn23)c1 | . | 18µM* | 1.8µM* | -3% | 16µM* | 14 | 4.6µM* | -30% | 2.1µM* | 31%
Cc1nc(OCC(=O)c2ccc(Cl)cc2)c(C#N)c2c1COC(C)(C)C2 | 3% | ? | ? | -5% | ? | -18 | . | . | . | .
Cn1cnc([N+](=O)[O-])c1C(=O)Nc1cccc([N+](=O)[O-])c1 | 2% | -1% | 9% | -4% | 2% | 0 | . | . | . | .
CN=C(NC#N)NCCSCc1csc(N=C(N)N)n1 | 9% | 2% | . | . | -20% | . | . | . | . | .
Cn1nnnc1SC(C(=O)Nc1cccc(C(F)(F)F)c1)c1ccccc1 (centres undefined) | 0% | -19% | 11µM* | -4% | -17% | -72* | ? | -21% | ? | 4%
